Reference: article PMC10812921, “Transcriptional Coactivator BOB1 (OBF1, OCA-B) Modulates the Specificity of DNA Recognition by the POU-Domain Factors OCT1 and OCT2 in a Monomeric Configuration”

The sequences below were run against POU1 (OCT1 POU domain);BOB1 (OBF1, OCA-B) (human;human, UniProt P14859;Q16633 260-458;1-256, |) (assay: EMSA-SELEX-seq; with BOB1 (ternary complex band); 20 mM Tris-HCl pH 7.6, 140 mM NaCl, 10% glycerol, 0.5 mM EDTA, 0.05% Triton X-100, 0.1 mg/mL BSA, 0.1 mg/mL poly(dI-dC), 5 mM DTT, room temperature, 20 min; high values mean tight binding). Conditions: protein: recombinant;recombinant; copies: 1;1; dsDNA, one strand shown.
Outline: (§1)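 After expression in E. coli BL21, tagged POU-domain proteins were purified under denaturing conditions and then renatured. Each binding reaction held 30 ng protein and 300 ng of a PCR-amplified double-stranded random 35-nt library in 20 μL Tris–HCl pH 7.6 binding buffer, with or without 28 ng coactivator protein, for 20 min at RT. Bands holding complexes were cut from native 6% PAGE, eluted and PCR-amplified across four rounds, and the output was Illumina-sequenced. The value given for binding preference is the share, in percent, of sequenced 8-mers fitting a motif pattern.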

Sequence | binding signal
AGGCAAAT | 2.22 % of ANNNNAAN 8-mers
AGGCGAAT | 0.0593 % of ANNNNAAN 8-mers
AGCGCAAG | 0.0144 % of ANNNNAAN 8-mers
AAAAGAAG | 0.0679 % of ANNNNAAN 8-mers
ATGGAAAA | 0.289 % of ANNNNAAN 8-mers
ATTTGAAT | 1.92 % of ANNNNAAN 8-mers
AGTCAAAT | 1.18 % of ANNNNAAN 8-mers
AGAATAAA | 0.0757 % of ANNNNAAN 8-mers
ACTCGAAC | 0.0113 % of ANNNNAAN 8-mers
ATTGGAAG | 0.0371 % of ANNNNAAN 8-mers
ACGCGAAT | 0.0336 % of ANNNNAAN 8-mers
AGGGGAAG | 0.0507 % of ANNNNAAN 8-mers
ATGAGAAC | 0.03 % of ANNNNAAN 8-mers
ACAATAAA | 0.0453 % of ANNNNAAN 8-mers
AAGCAAAG | 0.125 % of ANNNNAAN 8-mers
AAGGGAAA | 0.255 % of ANNNNAAN 8-mers
ACAGTAAG | 0.032 % of ANNNNAAN 8-mers
ATCGAAAC | 0.0316 % of ANNNNAAN 8-mers
ACCAAAAA | 0.0425 % of ANNNNAAN 8-mers
ATGGAAAG | 0.199 % of ANNNNAAN 8-mers

Sequence | binding signal
ATTAGAAA | 0.0738 % of ANNNNAAN 8-mers
ATCCCAAC | 0.0172 % of ANNNNAAN 8-mers
ACACAAAT | 0.175 % of ANNNNAAN 8-mers
AAGAAAAC | 0.0644 % of ANNNNAAN 8-mers
AACAAAAG | 0.0741 % of ANNNNAAN 8-mers
AACCTAAT | 0.0386 % of ANNNNAAN 8-mers
AATGAAAG | 0.0901 % of ANNNNAAN 8-mers
ACGCTAAA | 0.0281 % of ANNNNAAN 8-mers
AACGTAAC | 0.0211 % of ANNNNAAN 8-mers
AGCCGAAC | 0.016 % of ANNNNAAN 8-mers
ACAGAAAT | 0.0472 % of ANNNNAAN 8-mers
ACAGGAAA | 0.0702 % of ANNNNAAN 8-mers
ATTAAAAG | 0.115 % of ANNNNAAN 8-mers
AGTAGAAC | 0.0242 % of ANNNNAAN 8-mers
AGCTAAAA | 0.0425 % of ANNNNAAN 8-mers
AGTTAAAT | 0.217 % of ANNNNAAN 8-mers
AGGAGAAT | 0.0624 % of ANNNNAAN 8-mers
ACGTAAAA | 0.0823 % of ANNNNAAN 8-mers
ATCTGAAG | 0.0359 % of ANNNNAAN 8-mers

These sequences were tested against T1, POU2 (OCT2 POU domain);BOB1 (OBF1, OCA-B) (human;human, UniProt P09086;Q16633 175-386;1-256, |) in the same assay as above. Conditions: protein: recombinant;recombinant; copies: 1;1; dsDNA, one strand shown.
T1 sequence 1: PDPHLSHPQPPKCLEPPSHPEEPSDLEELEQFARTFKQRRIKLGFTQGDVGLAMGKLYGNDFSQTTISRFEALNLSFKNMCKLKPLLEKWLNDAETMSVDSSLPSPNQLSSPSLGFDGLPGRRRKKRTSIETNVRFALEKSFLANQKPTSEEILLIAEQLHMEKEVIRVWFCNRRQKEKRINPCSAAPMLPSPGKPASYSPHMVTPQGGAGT
T1 sequence 2: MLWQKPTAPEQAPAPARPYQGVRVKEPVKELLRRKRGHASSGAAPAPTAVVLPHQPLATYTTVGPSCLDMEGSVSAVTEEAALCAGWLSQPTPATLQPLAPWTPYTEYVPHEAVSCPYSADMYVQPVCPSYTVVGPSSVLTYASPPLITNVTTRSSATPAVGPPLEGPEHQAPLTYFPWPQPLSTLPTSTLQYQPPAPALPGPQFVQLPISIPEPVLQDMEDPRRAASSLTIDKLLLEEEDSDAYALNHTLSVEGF
Outline: as §1

Sequence | binding signal
AGGCAAAT | 2.15 % of ANNNNAAN 8-mers
AGGCGAAT | 0.0743 % of ANNNNAAN 8-mers
AGCGCAAG | 0.0165 % of ANNNNAAN 8-mers
AAAAGAAG | 0.071 % of ANNNNAAN 8-mers
ATGGAAAA | 0.147 % of ANNNNAAN 8-mers
ATTTGAAT | 2.32 % of ANNNNAAN 8-mers
AGTCAAAT | 1.04 % of ANNNNAAN 8-mers
AGAATAAA | 0.0892 % of ANNNNAAN 8-mers
ACTCGAAC | 0.0198 % of ANNNNAAN 8-mers
ATTGGAAG | 0.0438 % of ANNNNAAN 8-mers
ACGCGAAT | 0.0371 % of ANNNNAAN 8-mers
AGGGGAAG | 0.057 % of ANNNNAAN 8-mers
ATGAGAAC | 0.0388 % of ANNNNAAN 8-mers
ACAATAAA | 0.0396 % of ANNNNAAN 8-mers
AAGCAAAG | 0.0537 % of ANNNNAAN 8-mers
AAGGGAAA | 0.136 % of ANNNNAAN 8-mers
ACAGTAAG | 0.0272 % of ANNNNAAN 8-mers
ATCGAAAC | 0.0215 % of ANNNNAAN 8-mers
ACCAAAAA | 0.0256 % of ANNNNAAN 8-mers
ATGGAAAG | 0.129 % of ANNNNAAN 8-mers

Sequence | binding signal
ATTAGAAA | 0.0892 % of ANNNNAAN 8-mers
ATCCCAAC | 0.014 % of ANNNNAAN 8-mers
ACACAAAT | 0.0916 % of ANNNNAAN 8-mers
AAGAAAAC | 0.0355 % of ANNNNAAN 8-mers
AACAAAAG | 0.0454 % of ANNNNAAN 8-mers
AACCTAAT | 0.0438 % of ANNNNAAN 8-mers
AATGAAAG | 0.0718 % of ANNNNAAN 8-mers
ACGCTAAA | 0.0322 % of ANNNNAAN 8-mers
AACGTAAC | 0.0272 % of ANNNNAAN 8-mers
AGCCGAAC | 0.014 % of ANNNNAAN 8-mers
ACAGAAAT | 0.0504 % of ANNNNAAN 8-mers
ACAGGAAA | 0.0603 % of ANNNNAAN 8-mers
ATTAAAAG | 0.102 % of ANNNNAAN 8-mers
AGTAGAAC | 0.0239 % of ANNNNAAN 8-mers
AGCTAAAA | 0.0338 % of ANNNNAAN 8-mers
AGTTAAAT | 0.127 % of ANNNNAAN 8-mers
AGGAGAAT | 0.0702 % of ANNNNAAN 8-mers
ACGTAAAA | 0.0537 % of ANNNNAAN 8-mers
ATCTGAAG | 0.0413 % of ANNNNAAN 8-mers
